The values that follow come from PubChem BioAssay (NCI).

Test systems include DU-145 prostate; K-562 leukemia; MALME-3M melanoma; MDA-MB-231 breast; RXF 393 renal; SF-268 CNS; SF-295 CNS; SF-539 CNS; UACC-257 melanoma; M14 melanoma.
What all share (experiment): NCI-60 one-dose screen, 48 h (100 = growth as untreated, 0 = no growth, -100 = all killed)
What all share (settings): 10 µM unless noted

This is part of a sample that, as a whole, favours compounds with a hit. Of some 83,000 tested, about 20% had one in any assay.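 Cell lines were cultured in 96-well plates, exposed to a single compound concentration, and assessed for percent growth 48 hours later.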 Unmarked numbers belong to inactive results. Active and inactive are the calls of the source. The calls were made as follows: active = growth percent below 10; inactive = the rest.

Regarding `N#Cc1c(-c2ccccc2)nc(SCC(=O)N2CCN(c3ccccc3)CC2)[nH]c1=O`, the growth with DU-145 prostate is 120%; with K-562 leukemia it was 112%; with MALME-3M melanoma it was 94.9%; with MDA-MB-231 breast it was 115%; in the assay on RXF 393 renal, 104%; in the assay with SF-268 CNS, 111%. Further, the growth was 102% with SF-295 CNS, 99.2% with SF-539 CNS, 89.2% with UACC-257 melanoma and 96.7% with M14 melanoma.
On to `CCOC(=O)c1ccc2c(c1)nc(-c1ccc(OCc3ccccc3)c(OC)c1)n2-c1cc(C(C)(C)C)[nH]n1`, for which the growth in the assay with DU-145 prostate is 89.9%; in the assay on K-562 leukemia it was 55.4%; in the assay with MALME-3M melanoma it was 99.2%; with MDA-MB-231 breast it was 109%; with RXF 393 renal, 83.6%; with SF-268 CNS, 88.1%. Further, the growth with SF-295 CNS is 35.8%; in the assay on SF-539 CNS, 88.2%; with UACC-257 melanoma, 101%; in the assay on M14 melanoma, 95.4%.
Consider `Cn1cnc2c(N3CCN(C(=O)OCc4ccc5c(Cl)cc(Cl)c(O)c5n4)CC3)nc(Cl)nc21`, for which the growth with DU-145 prostate was 61.1%; with K-562 leukemia, 44.9%; in the assay with MALME-3M melanoma it was 85.2%; in the assay on MDA-MB-231 breast it was 83%; in the assay on RXF 393 renal it was 74.4%; in the assay on SF-268 CNS, 59.5%. Moreover, the growth in the assay on SF-295 CNS was 38.7%; in the assay with SF-539 CNS, 82.7%; with UACC-257 melanoma, 89.6%; in the assay on M14 melanoma, 66.1%.
Take `Cc1ccc(S(=O)(=O)NCCNc2nccc(-c3c(-c4cccc(N)c4)nc4sccn34)n2)cc1`: the growth is 96.9% with DU-145 prostate; 67.1% in the assay on K-562 leukemia; 106% with MALME-3M melanoma; 85.9% in the assay on MDA-MB-231 breast; 102% in the assay on RXF 393 renal; 86.7% in the assay on SF-268 CNS. For the same molecule, the growth with SF-295 CNS was 95.6%; in the assay with SF-539 CNS, 101%; in the assay with UACC-257 melanoma, 91.1%; in the assay on M14 melanoma, 107%.
In the case of `Cc1ccc(S(=O)(=O)/C(=C\c2ccc(Cl)cc2)C(=O)c2ccccc2)cc1`, the growth is 113% in the assay with DU-145 prostate; 96.1% in the assay on K-562 leukemia; 107% in the assay with MALME-3M melanoma; 103% in the assay with MDA-MB-231 breast; 104% with RXF 393 renal; 103% in the assay on SF-268 CNS. For the same molecule, the growth with SF-295 CNS is 93.1%; in the assay on SF-539 CNS, 122%; with UACC-257 melanoma, 114%; with M14 melanoma it was 102%.
Regarding `N/C(=N\S(=O)(=O)c1ccccc1)Nc1nc2ccccc2s1`, the growth in the assay on DU-145 prostate is 111%; in the assay with K-562 leukemia it was 84.9%; with MALME-3M melanoma, 105%; in the assay with MDA-MB-231 breast, 92.3%; in the assay on RXF 393 renal, 99.4%; with SF-268 CNS it was 92.2%. Moreover, the growth in the assay on SF-295 CNS was 92.7%; with SF-539 CNS, 91.2%; with UACC-257 melanoma it was 92.6%; in the assay on M14 melanoma it was 101%.
With `Cc1csc(NC(c2ccccc2)c2c(C)nc3ccccn23)n1` (stereo not given), the growth was 110% in the assay on DU-145 prostate; 88.1% in the assay with K-562 leukemia; 97.2% with MALME-3M melanoma; 96.8% with MDA-MB-231 breast; 122% with RXF 393 renal; 103% in the assay with SF-268 CNS. Also, the growth in the assay with SF-295 CNS is 87.1%; in the assay on SF-539 CNS, 101%; in the assay with UACC-257 melanoma it was 94.8%; in the assay on M14 melanoma it was 95.3%.
Consider `CN1C(=O)N(C)C2C1NN=c1s/c(=C\c3cccnc3)c(=O)n12` (stereo not given), for which the growth with DU-145 prostate was 95.5%; with K-562 leukemia, 27.7%; in the assay with MALME-3M melanoma, 71.4%; with MDA-MB-231 breast it was 69.1%; with RXF 393 renal, 92.4%; in the assay with SF-268 CNS, 84.8%. The growth in the assay on SF-295 CNS was 81.7%; in the assay on SF-539 CNS, 91%; with UACC-257 melanoma it was 85.2%; in the assay on M14 melanoma, 61.1%.
Regarding `C=C1CCC2C(C)(CO)C(O)CCC2(C)C1C/C=C1/C(=O)OCC1Oc1ccccc1C` (stereo not given), the growth in the assay with DU-145 prostate is 82.8%; in the assay on K-562 leukemia, 30.6%; with MALME-3M melanoma it was 109%; in the assay with MDA-MB-231 breast, 109%; in the assay on RXF 393 renal it was 109%; in the assay with SF-268 CNS it was 102%. Moreover, the growth in the assay on SF-295 CNS was 97.6%; in the assay with SF-539 CNS, 81.1%; with UACC-257 melanoma it was 83.5%; in the assay with M14 melanoma, 67.1%.
Take `Fc1ccc(Nc2ncnc3ccc(-c4cnc5[nH]ccc5c4)cc23)cc1Cl`: the growth with DU-145 prostate is 40.4%; with K-562 leukemia it was 4.25% (active); with MALME-3M melanoma, 2.95% (active); in the assay with MDA-MB-231 breast it was -16.9% (active); in the assay with RXF 393 renal, -27.3% (active); with SF-268 CNS it was 32.8%. Besides, the growth was -32.2% (active) in the assay on SF-295 CNS, -73.2% (active) in the assay with SF-539 CNS, 39.2% with UACC-257 melanoma and 42.7% in the assay with M14 melanoma.
Regarding `CCCCCCN1CSC(=S)N(CCCCCC)C1`, the growth in the assay on DU-145 prostate is 113%; in the assay on K-562 leukemia, 110%; in the assay with MALME-3M melanoma, 95.2%; in the assay with MDA-MB-231 breast it was 97.4%; with RXF 393 renal, 106%; in the assay on SF-268 CNS, 104%. The growth was 98.2% in the assay with SF-295 CNS, 102% in the assay with SF-539 CNS, 104% in the assay on UACC-257 melanoma and 96.5% in the assay on M14 melanoma.
Regarding `COc1ccc(OC)c(/C=C2\Oc3cc(OCCCN4CCCC4)ccc3C2=O)c1`, the growth was 79.6% in the assay with DU-145 prostate; -5.23% (active) with K-562 leukemia; 104% with MALME-3M melanoma; 68.8% with MDA-MB-231 breast; 73.4% in the assay on RXF 393 renal; 79.8% with SF-268 CNS. In addition, the growth is 97.4% in the assay with SF-295 CNS, 46% with SF-539 CNS, 40.5% in the assay on UACC-257 melanoma and -2.52% (active) in the assay on M14 melanoma.
`COc1ccc2[nH]c(=O)c3c4ccccc4cn3c2c1`: the growth with DU-145 prostate was 11.3%; in the assay on K-562 leukemia, 4.25% (active); in the assay on MALME-3M melanoma, 12.6%; in the assay with MDA-MB-231 breast it was 28.5%; in the assay on RXF 393 renal it was -25.2% (active); with SF-268 CNS, 1.5% (active). Further, the growth with SF-295 CNS was -2.6% (active); in the assay on SF-539 CNS, 9.14% (active); in the assay with UACC-257 melanoma, 51.3%; with M14 melanoma it was 23.9%.
Regarding `C=C1CCC2C3(C)COC(C)(C)OC3CCC2(C)C1C/C=C1/C(=O)OCC1Oc1ccccc1OC` (stereo not given), the growth was 78.9% in the assay with DU-145 prostate; 21.7% in the assay on K-562 leukemia; 112% in the assay on MALME-3M melanoma; 103% in the assay on MDA-MB-231 breast; 93.3% with RXF 393 renal; 99.7% with SF-268 CNS. Also, the growth with SF-295 CNS is 101%; with SF-539 CNS it was 83%; in the assay with UACC-257 melanoma, 85.3%; with M14 melanoma, 72.3%.
On to `CCCOC(=O)n1cccc1`, for which the growth was 108% in the assay on DU-145 prostate; 115% in the assay with K-562 leukemia; 147% in the assay on MALME-3M melanoma; 99% with MDA-MB-231 breast; 102% in the assay on RXF 393 renal; 98.4% in the assay with SF-268 CNS. In addition, the growth is 122% in the assay with SF-295 CNS, 102% with UACC-257 melanoma and 101% in the assay on M14 melanoma.
Consider `S=C1CC(=S)NC(=S)N1`, for which the growth in the assay on DU-145 prostate is 108%; with K-562 leukemia it was 119%; with MALME-3M melanoma, 121%; in the assay with MDA-MB-231 breast it was 106%; in the assay with RXF 393 renal it was 107%; in the assay on SF-268 CNS, 102%. The growth with SF-295 CNS is 116%; in the assay on UACC-257 melanoma, 105%; with M14 melanoma, 103%.
Take `CN(C)CCCC(C#N)c1ccccc1` (stereo not given): the growth in the assay with DU-145 prostate is 122%; in the assay with K-562 leukemia, 99.1%; with MALME-3M melanoma it was 131%; with MDA-MB-231 breast, 112%; in the assay on RXF 393 renal, 115%; in the assay on SF-268 CNS it was 114%. Besides, the growth was 110% in the assay on SF-295 CNS, 104% in the assay on UACC-257 melanoma and 104% in the assay with M14 melanoma.
For the molecule `COc1c2occc2c(OC)c2c(=O)c(-c3cc(-c4ccc(F)cc4)c(C#N)c(N)n3)c(C)oc12`, the growth in the assay on DU-145 prostate is 30.3%; in the assay with K-562 leukemia, 19.5%; in the assay with MALME-3M melanoma, 88.8%; in the assay on MDA-MB-231 breast, 30%; in the assay on RXF 393 renal, 44.4%; in the assay with SF-268 CNS it was 35.5%. The growth with SF-295 CNS was 56.5%; in the assay on SF-539 CNS it was 67.7%; in the assay with M14 melanoma, 70.6%.
As to `O=C1NN(C(=O)c2ccc(Cl)cc2)C(c2ccccc2)=N/C1=C\c1cn(-c2ccccc2)nc1-c1ccccc1`, the growth in the assay with DU-145 prostate was 103%; in the assay on K-562 leukemia it was 99.2%; in the assay on MALME-3M melanoma, 77.7%; with MDA-MB-231 breast it was 92%; in the assay with RXF 393 renal it was 89.9%; in the assay with SF-268 CNS it was 94.8%. Also, the growth was 73.8% with SF-295 CNS, 94.1% with SF-539 CNS, 92.8% with UACC-257 melanoma and 83.4% with M14 melanoma.
`CCCCCCCCCCCCCCCCNC(=O)OC(C)C`: the growth with DU-145 prostate is -23.3% (active); in the assay with K-562 leukemia, 8% (active); in the assay with MALME-3M melanoma it was 81.2%; in the assay on MDA-MB-231 breast, 23.8%; with RXF 393 renal it was 80.1%; in the assay with SF-268 CNS, 64.9%. The growth was 20.8% with SF-295 CNS, 95.8% in the assay on UACC-257 melanoma and 35.7% in the assay with M14 melanoma.
`C=C[C@@H]1C[C@@H]2Cc3ccccc3N1O2`: the growth was 120% in the assay on DU-145 prostate; 54.3% in the assay with K-562 leukemia; 125% in the assay with MALME-3M melanoma; 106% with MDA-MB-231 breast; 119% in the assay with RXF 393 renal; 116% in the assay on SF-268 CNS. Further, the growth with SF-295 CNS was 99.8%; with SF-539 CNS, 103%; in the assay on UACC-257 melanoma, 97.7%; in the assay on M14 melanoma, 102%.
